The text below walks through data of PubChem BioAssay (NCATS).

Assay [1] in a line: qHTS for differential inhibitors of proliferation of Plasmodium falciparum line D10 (AID 1877;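 note: potency is the fitted concentration of half-maximal effect; parasites grown with compound for 72 h before DNA staining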). (In general: Quantitative high-throughput screening tests each substance at several concentrations.)
A short description of assay [2]: qHTS for differential inhibitors of proliferation of Plasmodium falciparum line Dd2 (AID 1882). Note: potency is the fitted concentration of half-maximal effect; nearly all actives have a fitted effect of over 65% in size. Particulars: Potency: Plasmodium falciparum Dd2 proliferation inhibition. The method in brief: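 SYBR Green DNA fluorescence (ex 485, em 535 nm) after overnight lysis quantifies parasite growth; compound exposure lasted 72 h at 37 C on infected red cells at 2.5% hematocrit, 0.3% parasitemia (final). Artemisinin 0.29 uM and vehicle wells define normalization.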

A short description of assay [3]: qHTS for differential inhibitors of proliferation of Plasmodium falciparum line W2 (AID 1883).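 Note: potency is the fitted concentration of half-maximal effect; parasites grown with compound for 72 h before lysis and staining.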 Particulars: Potency: Plasmodium falciparum W2 proliferation inhibition.
Assay [4] is described as follows: qHTS for differential inhibitors of proliferation of Plasmodium falciparum line HB3 (AID 1886).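 Note: potency is the fitted concentration of half-maximal effect; parasites grown with compound for 72 h before SYBR Green readout.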 Particulars: Potency: Plasmodium falciparum HB3 proliferation inhibition.
Assay [5] deals with Ferritin light chain (Equus caballus) (UniProt P02791). The assay is described as follows: qHTS Validation Assay for Identification of Novel General Anesthetics (AID 2323). Note: % is set by controls: 0 for no effect and ±100 for the full control effect. The method in brief: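 Fluorescence at 535 nm (excitation 380 nm) reported loss of 1-AMA binding to horse-spleen apoferritin (10 uM) in PBS with 50% saturated 1-aminoanthracene, after 10 min room-temperature incubation with compound; values from Hill fits of normalized response.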
Chain of Ferritin light chain (Equus caballus) (P02791 2-175 limits assumed): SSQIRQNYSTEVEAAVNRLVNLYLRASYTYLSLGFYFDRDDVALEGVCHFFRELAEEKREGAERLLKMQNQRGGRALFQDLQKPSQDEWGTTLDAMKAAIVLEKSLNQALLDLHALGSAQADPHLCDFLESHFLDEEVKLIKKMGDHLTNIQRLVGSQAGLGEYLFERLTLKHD

In assay [6] the target is ATP-dependent DNA helicase Q1 (Homo sapiens) (UniProt P46063). The assay is described as follows: qHTS Validation Assay for Inhibitors of RecQ-Like Dna Helicase 1 (RECQ1) (AID 2353).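 Note: plate controls were DMSO vehicle for no effect and enzyme-free control for full effect.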 The gist of the method: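 RECQ1T1 50 nM; forked duplex (20 bp + 30-nt ss tails) 200 nM, ATP 2 mM final; pH 8.0, 2 mM MgCl2, 2.5 ug/ml poly(dI-dC); 15 min compound preincubation; discontinuous kinetic read over 2 h at RT.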
Chain of ATP-dependent DNA helicase Q1 (Homo sapiens) (P46063 whole entry, looked up): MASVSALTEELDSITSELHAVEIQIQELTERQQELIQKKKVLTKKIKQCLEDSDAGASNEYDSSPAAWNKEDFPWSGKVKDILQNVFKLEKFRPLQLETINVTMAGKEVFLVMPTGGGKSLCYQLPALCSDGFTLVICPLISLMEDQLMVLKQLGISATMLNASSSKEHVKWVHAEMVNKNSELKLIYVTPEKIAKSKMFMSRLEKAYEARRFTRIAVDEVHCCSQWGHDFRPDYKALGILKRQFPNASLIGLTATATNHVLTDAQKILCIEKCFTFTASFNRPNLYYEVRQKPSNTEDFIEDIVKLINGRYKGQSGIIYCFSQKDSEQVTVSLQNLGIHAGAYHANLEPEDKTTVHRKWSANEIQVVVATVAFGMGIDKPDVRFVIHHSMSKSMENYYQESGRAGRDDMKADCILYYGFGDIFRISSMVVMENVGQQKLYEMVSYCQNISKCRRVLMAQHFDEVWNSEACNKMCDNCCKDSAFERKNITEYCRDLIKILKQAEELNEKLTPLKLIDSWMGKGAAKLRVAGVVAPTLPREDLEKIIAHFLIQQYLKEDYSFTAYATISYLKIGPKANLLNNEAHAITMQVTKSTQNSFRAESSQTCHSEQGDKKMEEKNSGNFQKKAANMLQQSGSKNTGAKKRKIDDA

Assay [7] in a line: Quantitative high throughput screen for delayed death inhibitors of the malarial parasite plastid, 96 hour incubation (AID 488745). Note: potency is the fitted concentration of half-maximal effect; nearly all actives have a fitted effect of over 70% in size. The gist of the method:
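Readout is firefly luciferase luminescence from an integrated reporter in P. falciparum; lower signal marks inhibited growth. Cultures at 2% hematocrit and 0.1% parasitemia were treated with compound across two generations (96 h, 37 C, 5% CO2).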

Assay [8] concerns the target M-phase phosphoprotein 8 (Homo sapiens) (UniProt Q99549). The assay is described as follows: qHTS Validation Assay for Inhibitors for MPP8 Chromodomain Interactions with Methylated Histone Tails (AID 488949).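 Note: 50 nM MPP8 with 50 nM peptide preformed then compounds added for 30 min; AlphaScreen signal from MPP8 chromodomain bound to biotinylated H3K9me3 peptide; top concentration of the series differs between compounds; % is set by controls: 0 for no effect and ±100 for the full control effect; nearly all actives have a fitted effect of over 55% in size.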 The method in brief: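 50 nM MPP8 + 50 nM b-H3K9me3 peptide, PBS pH 7.4/0.01% Tween-20, 30 min RT; + cpd 30 min RT; + AlphaScreen donor/Ni-chelate acceptor beads 10 ug/mL final, 30 min dark; luminescence read.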

Assay [9] concerns the target Thyrotropin receptor (Homo sapiens) (UniProt P16473). The experiment in a line: qHTS Assay for Antagonists of the Thyroid Stimulating Hormone Receptor (AID 488980). Note: 0% is about no effect. The method in brief:
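Readout is cAMP by HTRF competition between cellular cAMP and cAMP-d2 for a cryptate-labelled antibody. Antagonism was assessed in TSHR-transfected HEK293 cells stimulated with 4 nM TSH (EC80, final) in the presence of RO 20-1724.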

Assay [10] addresses Thyrotropin-releasing hormone receptor (Homo sapiens) (UniProt P34981). The experiment in a line: qHTS for Small Molecule Agonists and Allosteric Enhancers of Human TRH Receptor: Validation Screen for Agonists (AID 493127;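 active = calcium activation more than 3 SD above the typical response in the agonist read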;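 note: intracellular calcium rise by fluo-8 fluorescence before TRH EC20 addition; 0% is about no effect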). Particulars: TRH receptor agonist cell assay; at 2 µM; stronger effect = higher value. The gist of the method:
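Compounds are added by online pintool to dye-loaded TRHR cells while fluorescence is recorded every second. A rise in calcium signal during the agonist read marks activation; a later 10 nM TRH addition (EC20) serves the separate enhancer mode.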

Assay [11] has as its target Galactokinase (Homo sapiens) (UniProt P51570). The experiment in a line: qHTS Validation Assay for Inhibitors of Human Galactokinase (GALK) (AID 493189). Note: 0% is about no effect. The method in brief:
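5 nM GALK / 100 uM galactose / 35 uM ATP, 20 mM HEPES pH8.0, 5 mM MgCl2, 60 mM NaCl, 1 mM DTT, 0.01% BSA (final). RT 1 h; Kinase-Glo Plus luminescence.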

Assay [12] can be described thus: Validation screen for small molecules that induce DNA re-replication in SW480 colon adenocarcinoma cells (AID 504364). Note: 0% is about no effect. The method in brief: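 Image-based qHTS: compounds were incubated with SW480 cells for 48 hr, nuclei stained with Hoechst, and per-nucleus fluorescence intensity scanned to flag cells with excess DNA content.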
The target of assay [13] is DNA dC->dU-editing enzyme APOBEC-3G (Homo sapiens) (UniProt Q9HC16). The assay is described as follows: qHTS for inhibitors of Vif-A3G interactions: Validation (AID 588379). Note: 0% is about no effect. The method in brief: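 Yellow fluorescence (Ex 488, Em 500-530) of Vif-coexpressing HeLa A3G-eYFP cells, scanned by Acumen cytometer, reports blocked A3G degradation. Cells plated at 700/well overnight at 37 deg C before compound addition, then a further overnight compound incubation at 37 deg C.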
Chain of DNA dC->dU-editing enzyme APOBEC-3G (Homo sapiens) (Q9HC16 whole entry, looked up): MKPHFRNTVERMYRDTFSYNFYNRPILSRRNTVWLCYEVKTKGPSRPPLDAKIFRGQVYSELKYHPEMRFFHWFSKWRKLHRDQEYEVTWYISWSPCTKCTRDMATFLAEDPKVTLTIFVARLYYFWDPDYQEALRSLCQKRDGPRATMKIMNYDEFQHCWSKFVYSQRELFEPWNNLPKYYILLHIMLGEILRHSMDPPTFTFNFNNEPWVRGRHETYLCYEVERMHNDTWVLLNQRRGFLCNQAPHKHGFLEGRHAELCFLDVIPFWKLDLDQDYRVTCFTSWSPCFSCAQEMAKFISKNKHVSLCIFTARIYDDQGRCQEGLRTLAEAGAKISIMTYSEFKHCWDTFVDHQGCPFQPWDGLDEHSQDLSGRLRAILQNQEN

The target of assay [14] is Voltage-gated inwardly rectifying potassium channel KCNH2 (Homo sapiens) (UniProt Q12809). The experiment in a line: qHTS Assay for Small Molecule Inhibitors of the Human hERG Channel Activity (AID 588834).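 Note: top concentration of the series differs between compounds; % is set by controls: 0 for no effect and ±100 for the full control effect; lower thallium flux fluorescence means stronger hERG block; nearly all actives have a fitted effect of over 50% in size.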 The method in brief: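 Step 1: BacMam hERG transduction of U2OS, 4 hrs RT. Step 2: overnight 37 °C, plate 2000 cells/well, 4 hr. Step 3: FluxOR load, compound 10 min, stimulate, read fluorescence.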
Chain of Voltage-gated inwardly rectifying potassium channel KCNH2 (Homo sapiens) (Q12809 whole entry, looked up): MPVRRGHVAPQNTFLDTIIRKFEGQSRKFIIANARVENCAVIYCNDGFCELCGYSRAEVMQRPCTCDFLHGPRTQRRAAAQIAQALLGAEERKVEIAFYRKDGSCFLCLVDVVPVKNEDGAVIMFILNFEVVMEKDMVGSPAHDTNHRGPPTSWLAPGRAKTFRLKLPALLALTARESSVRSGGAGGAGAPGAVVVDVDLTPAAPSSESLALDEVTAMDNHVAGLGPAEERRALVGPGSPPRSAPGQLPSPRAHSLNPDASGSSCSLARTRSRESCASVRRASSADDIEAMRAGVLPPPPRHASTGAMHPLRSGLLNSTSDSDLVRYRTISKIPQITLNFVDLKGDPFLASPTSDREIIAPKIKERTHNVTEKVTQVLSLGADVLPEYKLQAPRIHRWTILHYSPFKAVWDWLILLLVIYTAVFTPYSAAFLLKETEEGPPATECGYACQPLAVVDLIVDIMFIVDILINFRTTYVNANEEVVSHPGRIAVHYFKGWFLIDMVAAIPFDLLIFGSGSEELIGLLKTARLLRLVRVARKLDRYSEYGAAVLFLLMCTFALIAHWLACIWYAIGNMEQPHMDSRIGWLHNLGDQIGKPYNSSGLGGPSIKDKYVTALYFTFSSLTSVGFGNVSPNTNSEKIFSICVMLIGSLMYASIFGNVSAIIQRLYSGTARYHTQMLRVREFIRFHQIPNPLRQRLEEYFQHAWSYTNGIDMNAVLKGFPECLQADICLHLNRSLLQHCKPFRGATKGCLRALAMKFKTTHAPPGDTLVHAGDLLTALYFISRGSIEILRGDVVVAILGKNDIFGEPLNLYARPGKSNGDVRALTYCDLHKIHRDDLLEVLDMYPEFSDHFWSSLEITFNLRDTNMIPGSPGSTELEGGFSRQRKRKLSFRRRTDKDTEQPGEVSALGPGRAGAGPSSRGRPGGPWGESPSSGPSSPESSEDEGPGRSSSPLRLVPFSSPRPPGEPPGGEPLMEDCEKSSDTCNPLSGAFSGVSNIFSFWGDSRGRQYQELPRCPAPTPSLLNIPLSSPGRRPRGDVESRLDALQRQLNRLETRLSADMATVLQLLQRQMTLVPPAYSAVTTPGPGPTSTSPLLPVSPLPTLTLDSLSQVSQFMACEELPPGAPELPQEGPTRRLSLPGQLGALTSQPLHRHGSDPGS

Assay [15] can be described thus: qHTS profiling for inhibitors of Plasmodium falciparum (3D7) proliferation (AID 743322).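 Note: infected erythrocytes exposed to compound for 72 h before lysis; 100% = DMSO vehicle wells and 0% = 0.29 µM artemisinin.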 Particulars: P. falciparum 3D7 proliferation; at 28.7 µM (top of the series). The gist of the method: (§1)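 Parasite DNA was quantified by SYBR Green I fluorescence (ex 485, em 535 nm) after overnight lysis in saponin/Triton buffer at room temperature. Cultures at 0.3% parasitemia and 2.5% hematocrit were first exposed to compound for 72 h at 37 C; signals were normalised to artemisinin (0.29 uM) and vehicle wells.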

Assay [16] is described as follows: qHTS profiling for inhibitors of Plasmodium falciparum (DD2) proliferation (AID 743323; call rule not given here). Particulars: lower = more inhibition; at 28.7 µM (top of the series). The gist of the method:
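1536-well qHTS; infected RBCs 0.3% parasitemia/2.5% Hct final; cpd 72 h 37 C 5% CO2; lysis buffer + SYBR Green I, o/n RT dark; FI 485/535; norm. to 0.29 uM artemisinin and DMSO, plate-stack corrected.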

A short description of assay [17]: qHTS profiling for inhibitors of Plasmodium falciparum (HB3) proliferation (AID 743324).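 Note: 100% = DMSO vehicle wells and 0% = artemisinin-treated control wells.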 Particulars: Plasmodium falciparum HB3 blood-stage proliferation; at 28.7 µM (top of the series). The gist of the method: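 SYBR Green fluorescence (485 ex/535 em) of lysed cultures, incubated overnight at room temperature in the dark, quantifies parasite DNA. Infected erythrocytes at 0.3% parasitemia and 2.5% hematocrit were exposed 72 h; values normalized to DMSO and 0.29 uM artemisinin controls.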

Assay [18] can be described thus: qHTS profiling of the MIPE4 collection as inhibitors of Plasmodium falciparum (3D7) proliferation (AID 743344; call rule not given here;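 note: scaled between DMSO vehicle wells and 0.29 µM artemisinin as full inhibition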). Particulars: P. falciparum 3D7 in erythrocytes, SYBR Green DNA fluorescence, 72 h; at 28.5 µM (top of the series). The gist of the method:
as §1

A short description of assay [19]: qHTS profiling of the MIPE4 collection as inhibitors of Plasmodium falciparum (DD2) proliferation (AID 743345; call rule not given here). Particulars: P. falciparum Dd2 in erythrocytes, SYBR Green DNA, 72 h; at 28.5 µM (top of the series). The method in brief:
as §1

The nature of assay [20]: qHTS profiling of the MIPE4 collection as inhibitors of Plasmodium falciparum (DD2) proliferation (Rep 2) (AID 743346; call rule not given here). Particulars: P. falciparum Dd2 in erythrocytes, SYBR Green DNA, 72 h; at 28.5 µM (top of the series). The gist of the method: as §1
The nature of assay [21]: qHTS profiling of the MIPE4 collection as inhibitors of Plasmodium falciparum (HB3) proliferation (AID 743347; call rule not given here;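 note: plate controls were DMSO vehicle wells for no effect and artemisinin wells for full effect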). Particulars: P. falciparum HB3 in erythrocytes, SYBR Green DNA, 72 h; at 28.5 µM (top of the series). The method in brief:
as §1

In assay [22] the test system is Zika virus NS2B-NS3 protease. The experiment in a line: Primary screen GU AMC qHTS for Zika virus inhibitors (AID 1347154).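 Note: 0% = no-inhibitor control and -100% = no-enzyme control; nearly all actives have a fitted effect of over 70% in size.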 The gist of the method: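 Fluorogenic AMC-substrate cleavage by noncovalent NS2B-NS3 protease complex (25 nM, pH 8.0 Tris buffer with Tween 20) followed for 15 minutes at room temperature (~20% conversion). Percent inhibition from ex340/em450 signal change, fitted by 4-parameter Hill equation.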

Assay [23] is described as follows: Primary qHTS for small molecule stabilizers of the endoplasmic reticulum resident proteome: Secreted ER Calcium Modulated Protein (SERCaMP) assay (AID 1508630). Note: % is set by controls: 0 for no effect and ±100 for the full control effect. The gist of the method:
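The SH-SY5Y reporter protocol was run at 3 concentrations up to 38.3 uM (primary) or 11 concentrations (follow-up): 16 h compound, 100 nM thapsigargin for 4 h, then extracellular luciferase luminescence.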

Records with an inconclusive call do not appear. Calls of active or inactive are those of the source. Unless noted, calls come from the whole dose curve; as a rule, active = well fitted curve in the direction sought with a large enough effect; inconclusive = small, poorly fitted or top-dose-only effect, or another doubt; inactive = no such curve, though single readings can be large; an effect the other way counts as inactive or inconclusive.

Chain of Thyrotropin-releasing hormone receptor (Homo sapiens) (P34981 whole entry, looked up): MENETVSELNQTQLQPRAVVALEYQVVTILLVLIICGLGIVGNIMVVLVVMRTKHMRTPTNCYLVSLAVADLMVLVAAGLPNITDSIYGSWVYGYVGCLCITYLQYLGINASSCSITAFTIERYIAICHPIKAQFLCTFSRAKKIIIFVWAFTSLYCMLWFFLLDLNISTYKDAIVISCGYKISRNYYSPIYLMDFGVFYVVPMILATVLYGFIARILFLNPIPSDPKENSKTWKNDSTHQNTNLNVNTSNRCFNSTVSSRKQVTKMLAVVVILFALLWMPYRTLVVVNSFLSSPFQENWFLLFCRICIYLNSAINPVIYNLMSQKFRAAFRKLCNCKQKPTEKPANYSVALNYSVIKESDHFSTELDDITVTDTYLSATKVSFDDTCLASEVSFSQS
Chain of M-phase phosphoprotein 8 (Homo sapiens) (Q99549 whole entry, looked up): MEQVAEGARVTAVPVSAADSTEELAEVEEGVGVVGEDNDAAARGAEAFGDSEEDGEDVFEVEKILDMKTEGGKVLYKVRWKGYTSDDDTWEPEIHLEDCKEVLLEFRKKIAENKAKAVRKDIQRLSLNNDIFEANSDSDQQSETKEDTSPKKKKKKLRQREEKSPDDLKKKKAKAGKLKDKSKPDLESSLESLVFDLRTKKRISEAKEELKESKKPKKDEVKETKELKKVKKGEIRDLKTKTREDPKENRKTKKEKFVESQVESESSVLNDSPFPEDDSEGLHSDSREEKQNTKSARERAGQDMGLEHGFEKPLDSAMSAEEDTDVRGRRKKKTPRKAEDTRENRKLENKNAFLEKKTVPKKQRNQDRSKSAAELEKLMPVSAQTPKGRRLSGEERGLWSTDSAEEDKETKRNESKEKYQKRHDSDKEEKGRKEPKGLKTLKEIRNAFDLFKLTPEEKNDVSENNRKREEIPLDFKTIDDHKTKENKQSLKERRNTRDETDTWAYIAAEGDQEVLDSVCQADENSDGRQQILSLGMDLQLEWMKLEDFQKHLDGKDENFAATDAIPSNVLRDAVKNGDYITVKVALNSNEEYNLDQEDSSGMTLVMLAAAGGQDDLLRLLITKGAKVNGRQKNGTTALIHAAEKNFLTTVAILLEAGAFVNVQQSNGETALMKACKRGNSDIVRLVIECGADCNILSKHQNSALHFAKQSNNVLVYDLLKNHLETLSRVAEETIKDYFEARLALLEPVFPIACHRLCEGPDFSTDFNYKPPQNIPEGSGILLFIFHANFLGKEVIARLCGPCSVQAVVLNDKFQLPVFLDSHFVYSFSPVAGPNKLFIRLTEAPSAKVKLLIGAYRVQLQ
Chain of Thyrotropin receptor (Homo sapiens) (P16473 whole entry, looked up): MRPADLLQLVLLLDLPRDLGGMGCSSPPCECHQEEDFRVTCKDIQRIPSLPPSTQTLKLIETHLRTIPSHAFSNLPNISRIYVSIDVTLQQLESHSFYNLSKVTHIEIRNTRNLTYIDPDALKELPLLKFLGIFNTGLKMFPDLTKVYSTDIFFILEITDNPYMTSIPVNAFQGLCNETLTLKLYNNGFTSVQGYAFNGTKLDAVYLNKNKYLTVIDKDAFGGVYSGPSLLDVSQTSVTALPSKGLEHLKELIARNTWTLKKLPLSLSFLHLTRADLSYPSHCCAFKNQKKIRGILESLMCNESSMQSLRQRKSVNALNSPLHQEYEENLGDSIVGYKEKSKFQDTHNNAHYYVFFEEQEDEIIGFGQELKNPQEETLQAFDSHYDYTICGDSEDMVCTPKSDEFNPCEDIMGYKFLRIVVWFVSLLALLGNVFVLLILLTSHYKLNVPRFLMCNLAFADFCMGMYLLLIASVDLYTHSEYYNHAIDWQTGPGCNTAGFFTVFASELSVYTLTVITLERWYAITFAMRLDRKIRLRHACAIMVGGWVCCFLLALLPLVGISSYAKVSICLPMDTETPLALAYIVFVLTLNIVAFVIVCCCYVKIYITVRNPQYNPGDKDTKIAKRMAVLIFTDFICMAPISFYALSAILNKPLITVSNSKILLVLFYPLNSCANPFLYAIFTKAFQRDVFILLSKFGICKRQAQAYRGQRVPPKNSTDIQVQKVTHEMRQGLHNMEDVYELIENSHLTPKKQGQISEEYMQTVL
Chain of Galactokinase (Homo sapiens) (P51570 whole entry, looked up): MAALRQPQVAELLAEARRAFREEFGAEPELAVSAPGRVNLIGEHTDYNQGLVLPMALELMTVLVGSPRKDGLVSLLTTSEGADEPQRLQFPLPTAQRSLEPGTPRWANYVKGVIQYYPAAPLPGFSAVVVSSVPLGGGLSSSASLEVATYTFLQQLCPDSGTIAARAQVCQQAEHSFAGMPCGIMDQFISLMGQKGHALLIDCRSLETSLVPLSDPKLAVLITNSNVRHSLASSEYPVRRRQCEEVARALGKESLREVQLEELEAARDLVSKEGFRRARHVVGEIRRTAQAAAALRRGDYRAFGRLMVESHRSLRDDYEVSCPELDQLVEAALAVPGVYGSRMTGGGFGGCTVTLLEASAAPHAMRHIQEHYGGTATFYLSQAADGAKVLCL

Regarding `COc1cc2c(cc1C(F)(F)F)N(C(=O)Nc1cc(F)cc(-c3cccnc3)c1)CC2`, the Potency in [1] is 2240 nM (active); in assay [2], 6310 nM (active); in assay [3] it was 2240 nM (active); in assay [4] it was 1260 nM (active); in assay [7], 1850 nM (active). Further, the result in [5], in assay [9], in [11] and in assay [12] was inactive. The Potency result in [6], in [8], in assay [13], in assay [14], in assay [22] and in [23] was “inactive” throughout. Also, the activation in [10] is 5.25% (inactive). The remaining parasite growth % (stronger effect = lower value) in [15] is -1.39%. The compound further showed an activity, percent of control in assay [16] of 5.68%. The remaining proliferation (% of control), lower = more inhibition in assay [17] is -0.36%. Also, the parasite growth, % of DMSO control in [18] was 6.27%. The parasite growth remaining, % of DMSO control (lower = more inhibition) in [19] was 15.3%. In assay [20], this compound displayed a parasite growth, % of control (lower = inhibition) of 34.1%. The compound further displayed a growth, % of control in [21] of 3.34%.
